Results from PubChem BioAssay (NCI).
Compounds without any hit were thinned out: in the full panel of roughly 83,000, 20% have a hit.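 For each line, cells grew in 96-well plates with the test compound present at a single concentration for 48 hours.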 Unmarked numbers belong to inactive results. Activity calls are given as the source filed them. The calls were made as follows: active = growth percent below 10; inactive = the rest.

Key:
Test in all cases: NCI-60 one-dose screen, 48 h (100 = growth as untreated, 0 = no growth, -100 = all killed)
Settings in all cases: 10 µM unless noted
SK-MEL-2 melanoma = system: SK-MEL-2 melanoma
EKVX NSCLC = system: EKVX NSCLC
SN12C renal = system: SN12C renal
UO-31 renal = system: UO-31 renal
TK-10 renal = system: TK-10 renal
ACHN renal = system: ACHN renal
CAKI-1 renal = system: CAKI-1 renal
CCRF-CEM leukemia = system: CCRF-CEM leukemia
MOLT-4 leukemia = system: MOLT-4 leukemia
SR leukemia = system: SR leukemia
RPMI-8226 leukemia = system: RPMI-8226 leukemia
OVCAR-5 ovarian = system: OVCAR-5 ovarian
OVCAR-4 ovarian = system: OVCAR-4 ovarian
SK-OV-3 ovarian = system: SK-OV-3 ovarian
IGROV1 ovarian = system: IGROV1 ovarian
OVCAR-3 ovarian = system: OVCAR-3 ovarian
HS 578T breast = system: HS 578T breast
NCI/ADR-RES ovarian = system: NCI/ADR-RES ovarian
A498 renal = system: A498 renal
OVCAR-8 ovarian = system: OVCAR-8 ovarian

| SMILES | growth (SK-MEL-2 melanoma) | growth (EKVX NSCLC) | growth (SN12C renal) | growth (UO-31 renal) | growth (TK-10 renal) | growth (ACHN renal) | growth (CAKI-1 renal) | growth (CCRF-CEM leukemia) | growth (MOLT-4 leukemia) | growth (SR leukemia) | growth (RPMI-8226 leukemia) | growth (OVCAR-5 ovarian) | growth (OVCAR-4 ovarian) | growth (SK-OV-3 ovarian) | growth (IGROV1 ovarian) | growth (OVCAR-3 ovarian) | growth (HS 578T breast) | growth (NCI/ADR-RES ovarian) | growth (A498 renal) | growth (OVCAR-8 ovarian) |
| --- | --- | --- | --- | --- | --- | --- | --- | --- | --- | --- | --- | --- | --- | --- | --- | --- | --- | --- | --- | --- |
| O=c1c(/C=C/c2c(O)ccc3ccccc23)nnc2sc(-c3cccc([N+](=O)[O-])c3)nn12 | 79.2% | 54.4% | 45.9% | 20.1% | 83.1% | 31.7% | 24.9% | 18.6% | 25.9% | 28.3% | 57.3% | 82.1% | 25.5% | 46% | 43.1% | 15.2% | 68.3% | 29.4% | – | – |
| COC(=O)CCc1c(/C=C2\N=C(c3ccc[nH]3)C=C2OC)[nH]c(C)c1C(=O)OCc1ccccc1 | -27.8% (active) | 27.4% | 15.8% | -67.2% (active) | 18.4% | 4.36% (active) | – | 1.47% (active) | 16.9% | -17.8% (active) | -32.5% (active) | 34.1% | 31.3% | 21.5% | 21.7% | -31.1% (active) | -14.7% (active) | 9.4% (active) | 15.1% | 7.03% (active) |
| O=C(/C=C/c1ccc(Cl)cc1)c1ccc(Nc2ccnc3cc(Cl)ccc23)cc1 | 54% | 136% | 97.1% | 65% | 111% | 109% | – | 3.01% (active) | 43.4% | -17% (active) | -41.9% (active) | 84.6% | 94.7% | 112% | 57% | 86.5% | – | 83.5% | 108% | 85.2% |
| CCN(CC)c1ccc(/C=N/NC(=O)c2ccccc2Nc2ccnc(C(F)(F)F)c2)c(O)c1 | 94.1% | 30.5% | 22.2% | 16% | 33.3% | 11.9% | – | 14.5% | 59.6% | 65.1% | 26.5% | 57.3% | 33.1% | 19.9% | 47.5% | 36.7% | 61.1% | 17.3% | 47.8% | 35.1% |
| CCN1C(=O)N(CC)C2C1NC(=S)N2/N=C/C=C/c1ccccc1 (centres undefined) | 10.6% | 27.8% | 26.2% | 40.7% | 49.6% | 22.8% | – | 2.75% (active) | 8.08% (active) | 7.76% (active) | -8.74% (active) | 59.6% | 46.9% | 20.4% | 21% | -8.49% (active) | 13.6% | 0.601% (active) | -6.35% (active) | 6.3% (active) |
| CC(=O)O[C@H]1CC[C@@]2(C)C(=CC[C@@H]3[C@@H]2CC[C@]2(C)C(Cl)=C(c4nc5ccc(Cl)cn5c4NC(C)(C)C)C[C@@H]32)C1 | 99.9% | 88.1% | 97.7% | 86.6% | 89.3% | 92.1% | 65.1% | 92.3% | 101% | 93% | 93.9% | 91.5% | 90.3% | 105% | 87.9% | 100% | – | 95.4% | – | – |
| COc1ccc(-c2ccc(-c3ccc(C(=N)N)o3)o2)cc1 | 54% | 58.4% | -23.9% (active) | 45.5% | 61.9% | 41.6% | – | 5.45% (active) | 27.7% | -4.13% (active) | 14.3% | 38.4% | 58.8% | 35.8% | 57.1% | -27.8% (active) | 56.2% | 14.4% | 9.73% (active) | 28.9% |
| COc1ccc(CNc2c3ccccc3nc3ccccc23)cc1OC | 38.6% | 15.2% | 22.5% | 12.1% | 32.3% | 4.11% (active) | – | 30.5% | 10.6% | 8.57% (active) | 0.62% (active) | 27.5% | 21.4% | 41.2% | 10.9% | 43.7% | 37.2% | 19.3% | -12.1% (active) | 23.9% |
| C=C(C[n+]1ccccc1)[C@@H]1CC[C@]2(C(=O)OC)CC[C@]3(C)[C@H](CC[C@@H]4[C@@]5(C)CCC(=O)C(C)(C)[C@@H]5CC[C@]43C)[C@@H]12 | 89% | 93.4% | 87.8% | 86.4% | 102% | 95.4% | – | 82.6% | 78.9% | 84.8% | 52.3% | 101% | 55% | 99% | 64.2% | 58.9% | 87.9% | 103% | 88.7% | 90.3% |
| COc1ccccc1-c1nc2ccc3[nH]ncc3c2c2c1CCCC2 | 99% | 44.3% | 80.5% | 36.3% | 60.4% | 58.2% | – | 66.6% | 42.6% | 29.1% | 68.6% | 103% | 85.6% | 80.5% | 58.9% | 114% | 44.8% | 80.6% | 6.87% (active) | 81.2% |
| COC(=O)[C@@H](Cc1c[nH]c2ccccc12)NC(=O)[C@H](Cc1ccccc1)NCc1ccncc1 | 77.7% | 103% | 100% | 71.9% | 98.1% | 109% | – | 90.3% | 92.5% | 99.2% | 84.6% | 101% | 98.7% | 94% | 101% | 101% | – | 99.9% | 100% | 89.1% |
| COc1cc(/C=C2\C(=O)N(CCOc3cc(O)c4c(=O)cc(-c5ccccc5)oc4c3)c3ccccc32)cc(OC)c1O | – | – | – | – | – | 66.9% | – | – | – | – | – | – | – | – | – | – | – | – | – | – |
| CNC1=C([N+](=O)[O-])C(c2ccc(OC)cc2)C(C#N)=C(c2ccc[nH]2)O1 (centres undefined) | – | – | – | – | – | 105% | – | – | – | – | – | – | – | – | – | – | – | – | – | – |
| CCOC(=O)/C(=C/c1ccc([N+](=O)[O-])cc1)C(=O)c1ccccc1 | 53.9% | 103% | – | -14.3% (active) | 20.7% | -7.93% (active) | 81.6% | 6.25% (active) | 4.35% (active) | 4.07% (active) | -13% (active) | 41.7% | 76% | 102% | 42.5% | 58.4% | – | 25.7% | 83.5% | 41.5% |
| Cc1ccc(C2(C)NC(=O)N(CC(=O)Nc3cccc(C)c3)C2=O)cc1 (centres undefined) | 84.9% | 101% | – | 82% | 106% | 98.6% | 112% | 112% | 80.4% | -22.7% (active) | 67.8% | 97.1% | 99.3% | 97.6% | 105% | 111% | 102% | 94.8% | 123% | 105% |
| COc1cc(/C=C/c2cc(/C=C/c3ccc(O)c(OC)c3)n(C(=O)Nc3ccc(C)cc3C)n2)ccc1O | -27.2% (active) | -14.7% (active) | – | -38.7% (active) | 15.9% | 5.29% (active) | -36.6% (active) | 1.54% (active) | -20.7% (active) | -2.07% (active) | -16.7% (active) | -4.24% (active) | 7.87% (active) | -63.6% (active) | -1.75% (active) | -37.3% (active) | -15% (active) | 7.64% (active) | -14.7% (active) | -34.7% (active) |
| CCOC(=O)c1ccc2c(c1)c1c(C)c3cnccc3c(C)c1n2C | -89% (active) | -13.4% (active) | – | -53.6% (active) | -65.3% (active) | -95% (active) | -25% (active) | -2.56% (active) | 2.2% (active) | 14.9% | -29.7% (active) | -46.7% (active) | -14.8% (active) | -21.4% (active) | -62.7% (active) | -47.5% (active) | – | -33.1% (active) | -78.7% (active) | -21.5% (active) |
| COC(=O)c1c(C(=O)OC)c2ccc3c4ncccc4ccc3n2c1C(=O)c1ccc(C)cc1 | 83.2% | 83.2% | – | 74.3% | 93.4% | 77.1% | 83.9% | 71.2% | 73.3% | 75.8% | 84.1% | 87.1% | 90.9% | 87.8% | 94.4% | 102% | 96.3% | 92.7% | 92.8% | 82.7% |
